SW480 rerep: DNA re-replication induction in SW480 cells; SW480 DNA re-replication, Hoechst DNA content imaging, 48 h; Potency, µM (top dose mostly 46.1 µM), for inactives: at the top dose re-replication activation, most hits filed as activators; 340,000 tested, 1.8% active; AID 624297; also: % of control where 0% means no effect; nearly all actives have a fitted effect of over 55% in size
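First, 250 cells per well were seeded. Next, compound or vehicle (23 nL) was pinned in, plates sat 48 hr at 37 C. Finally Hoechst was added for 40 min before fluorescence scanning.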
ELG1 DNA repair: inhibitors of ELG1-dependent DNA repair in HEK293T cells. HEK293T ELG1-luciferase reporter, luminescence, 16 h; DNA damage induced by 5-fluorouridine. Potency, µM (highest dose often 46.1 µM), for inactives: at the highest dose activity change, negative = inhibition, hits mostly inhibitors. 330,000 tested, 2.3% active. AID 504467; also: % is scaled to controls: 0 for no effect and ±100 for the full control effect; nearly all actives have a fitted effect of over 55% in size
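Step one: seed 2,000 cells per well. Step two: pin-transfer compound or DMSO alongside 5-fluorouridine. Step three: incubate 16 hr, 37 °C, 5% CO2. Step four: add ONE-Glo, wait 30 min, read luminescence.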
MCF10A rerep: DNA re-replication induction in MCF 10a cells; MCF 10A DNA re-replication, Hoechst nuclear intensity, 48 h; Potency, µM (doses to about 46.1 µM), inactives show at the highest dose activity, positive = re-replication, hits mostly activators; 350,000 tested, 2.9% active; AID 624296; also: % of control where 0% means no effect; nearly all actives have a fitted effect of over 50% in size
KB-3-1 tox: KB-3-1 parental cell cytotoxicity; KB-3-1 viability, CellTiter-Glo ATP luminescence, 72 h; Potency, µM (top dose mostly 46.1 µM), actives largely listed as cytotoxic; 400,000 tested, 1.4% active; AID 1347075; also: % is scaled to controls: 0 for no effect and ±100 for the full control effect; nearly all actives have a fitted effect of over 60% in size
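Using CellTiter-Glo luminescence, growth of non-resistant KB-3-1 adenocarcinoma cells is assessed 72 h after pin-tool compound addition at 37 °C. Normalized responses across the concentration series yield fitted curves.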
KB-V1 cytotox: kills drug-selected multidrug resistant KB-V1 cells; KB-V1 MDR cells viability, CellTiter-Glo, 72 h; Potency, µM (top dose mostly 46.1 µM), most hits filed as cytotoxic; 400,000 tested, 3.4% active; AID 1347076; also: % is scaled to controls: 0 for no effect and ±100 for the full control effect; nearly all actives have a fitted effect of over 60% in size
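Potencies derive from concentration-effect curves fitted to normalized luminescence (CellTiter-Glo) of KB-V1 cells treated for 72 h at 37 degrees C in phenol-red-free DMEM containing 10% FBS.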
Starred values were filed as active, the others as inactive; i = inactive; ? = inconclusive; nt = no result given; ! = not confirmed by another sample; [ ] = another dose, or the depositor's remark. This is a sample that favours compounds with a hit; in the whole collection about 8.1% have one here. Calls follow the shape of the dose curve; as a rule, active = well fitted curve in the direction sought with a large enough effect; inconclusive = small, poorly fitted or top-dose-only effect, or another doubt; inactive = no such curve, though single readings can be large; an effect the other way counts as inactive or inconclusive. Potency is read from the fitted curve at half-maximal effect.

SMILES | SW480 rerep | ELG1 DNA repair | MCF10A rerep | KB-3-1 tox | KB-V1 cytotox
COC(=O)C1=C(c2ccc(F)cc2OCc2ccccc2)C[C@@H]2CC[C@H]1N2C(=O)NCc1ccc(F)cc1 | 0.517µM* | ? | ? | ? | i
COCCOC(=O)c1c(N)n(Cc2ccc(OC)cc2)c2nc3ccccc3nc12 | 20.2% | 14.6µM* | 5.1% | i | i
CC[C@@H](C)[C@H](C(CC(=O)N1CCCC1[C@@H](OC)[C@H](C)C(=O)N[C@H](Cc1ccccc1)c1nccs1)OC)N(C)C(=O)[C@H](NC(=O)[C@@H](C(C)C)N(C)C)C(C)C (stereo not given in full) | 0.082µM* | nt | 14.7% | ? | 0.184µM*
C[C@]12CC[C@@H]3c4ccc(O)c(O)c4CC[C@H]3[C@@H]1CC[C@@H]2O | ? | nt | -2.7% | ? | i
N#CC(Br)Br | -23.8% | ? | -4.0% | i | i
CC(O)(CS(=O)(=O)c1ccccc1)C(=O)Nc1cccc(C(F)(F)F)c1 (stereo not given) | 4.3% | 6.9% | -6.9% | i | 20.6µM*
COc1ccc(NC(c2ccccc2)P(=O)(Oc2ccccc2)Oc2ccccc2)cc1 (stereo not given) | -3.2% | ? | 3.7% | i | i
CCC1CO/C(=C(\C(Cl)=C(Cl)Cl)[N+](=O)[O-])N1Cc1ccc(Cl)nc1 (stereo not given) | -15.5% | -9.6% | 4.7% | i | ?
CC12CCC(O)CC1CCC1C2CCC2(C)C(C3=CC(=O)OC3)C(O)CC12O (stereo not given) | 23.1µM* | nt | 2.06µM* | ? | 4.11µM*
CC1CCC2[C@@H](C)C(=O)OC3O[C@]4(C)CCC1C32OO4 (stereo not given in full) | -0.4% | nt | 9.8% | i | i
OCC1CN1C1CCCCC1 (stereo not given) | -6.0% | nt | 1.4% | i | i
Cc1ccc(OCCn2cccc2/C=C2/C(=O)NC(=O)N(Cc3ccco3)C2=O)cc1 | 10.6% | ? | ? | i | i
CN1/C(=C\C=Nc2ccccc2)C(C)(C)c2ccccc21 | -2.5% | -2.1% | 15.7% | i | i
CN1CCC(N2CC3CC(C2)c2cccc(=O)n2C3)CC1 (stereo not given) | -0.8% | 7.2% | -20.4% | i | i
CC(N=Cc1c(O)[nH]c(=O)[nH]c1=O)c1ccccc1 (stereo not given) | -5.3% | -19.0% | 15.7% | i | i
O=Cc1cn(Cc2c(F)cccc2Cl)nc1-c1ccccc1 | -10.9% | nt | 15.7% | i | i
COc1ccc(S(=O)(=O)Nc2cc([N+](=O)[O-])ccc2OC)cc1 | ? | ? | ? | ? | 18.4µM*
O=c1[nH]c(=O)n(-c2cccc3ccccc23)c(O)c1/C=N/N1CCCCC1 | -1.1% | 4.7% | -2.3% | i | i
COc1cccc(-n2c(-c3ccoc3)nc3ccccc3c2=O)c1 | 8.2% | ? | 9.8% | i | 14.6µM*
CC1CCC(C(C)C)C(OC(=O)Cn2c(COc3ccccc3)[n+](C)c3ccccc32)C1 (stereo not given) | 0.5% | ? | ? | 23.1µM* | i
Cn1nc(C(F)(F)F)c(-c2ccccc2)c1N | -8.8% | ? | ? | i | ?
O=C(/C=C/c1ccc2c(c1)OCO2)c1c(O)n(CCC2=CCCCC2)c(=O)[nH]c1=O | -0.1% | -29.0% | 1.84µM* | ? | 7.31µM*
O=C(Cn1cnc2sc3c(c2c1=O)CCCC3)NCCCC(=O)N1CCC2(CC1)OCCO2 | -2.8% | 0.4% | 4.3% | i | i
O=C(O)c1cccc2nc3ccccc3nc12 | 8.2µM* | ? | 0.0% | i | i
CNC(=O)Nc1ccc(C(=O)N/N=C\C23CC[C@@H](O)CC2(O)CC[C@@H]2[C@@H]3CCC3(C)C(C4=CC(=O)OC4)CCC23O)cc1 (stereo not given in full) | -4.1% | -12.7% | 14.3% | ? | i
SMILES | SW480 rerep | ELG1 DNA repair | MCF10A rerep | KB-3-1 tox | KB-V1 cytotox
O=C(C(=O)N1CCOCC1)c1cn(Cc2c(F)cccc2Cl)c2ccccc12 | 0.5% | 27.5% | -5.2% | i | i
CSCCC(c1nnnn1C1CCCCC1)N1CCC(n2c(=O)[nH]c3ccccc32)CC1 (stereo not given) | nt | nt | nt | i | i
NC(=O)c1cn(C2OC(CO)C(O)C2O)c2ncnc(N)c12 (stereo not given) | 0.058µM* | 0.103µM* | ? | 0.0206µM* | 0.0073µM*!
O/N=C/c1c[nH]c2ccccc12 | 3.1% | -10.6% | -0.4% | i | i
O=P(Nc1ccccc1)(Nc1ccccc1)Oc1cccc(Cl)c1 | -2.1% | 16.4µM* | 11.1% | i | i
Cc1ccc(S(=O)(=O)N(C)CCCC(=O)N2CCN(c3ccccn3)CC2)cc1 | ? | 18.4µM* | ? | ? | ?
Oc1c(Cl)cccc1Cc1cc(Cl)cc(Cl)c1O | 1.1% | nt | 11.6µM* | ? | ?
CCOC(=O)[C@]12Cc3cc4c(cc3[C@H]1N(Cc1ccccc1)C(=O)c1ccccc12)OCO4 | -4.6%[9.22 µM] | nt | -35.7% | ? | ?
COc1ccc(-c2c3c(nc4sc5c(Cl)nc(C)nc5c24)CCC3)cc1 | -2.1% | 15.8% | ? | 7.31µM* | ?
Cc1cc(C=O)c(C)n1C(C)C | ? | 28.1% | ? | i | i
CNC(=O)Oc1cccc(-c2cn3cc(Cl)ccc3n2)c1 | -459.8% | ? | 2.4% | i | i
CCN1/C(=C/C=C/C2=[N+](CC)c3ccccc3C2(C)C)C(C)(C)c2ccccc21 | nt | nt | nt | 0.0065µM* | 8.2µM*
C[C@]12CCC3=C4CCC(=O)C=C4CC[C@H]3C1CC[C@@H]2O (stereo not given in full) | -10.1% | 21.8% | 14.7% | 10.3µM* | 3.66µM*
CCCCCCn1c(=O)c(C(=O)Nc2nnc(C)s2)c(O)c2ccccc21 | nt | 11.2% | nt | nt | nt
O=C(Nc1ccccc1)N1CCC2(CC1)OCCO2 | -10.1% | 18.9% | 28.9% | i | i
C[C@H](NC(=O)N1C[C@H]2C[C@@H](C1)c1cccc(=O)n1C2)C(=O)Nc1cccc(F)c1 | -18.2% | -18.1% | -3.1% | i | i
COC(=O)C1=C(c2ccccc2OCc2ccccc2)C[C@@H]2CC[C@H]1N2C(=O)NCc1ccc(F)cc1 | ? | -22.8% | 25.2% | 20.6µM* | 18.4µM*
Clc1ccc(CS[C@@H](Cn2ccnc2)c2ccc(Cl)cc2Cl)cc1 | -3.7%[20.6 µM] | nt | ? | nt | nt
COc1cccc(CNc2ccc(S(N)(=O)=O)cc2)c1OCc1ccccc1F | 5.1% | ? | 16.8% | ? | 20.6µM*
Oc1ccccc1Cl | -11.9% | -0.6% | ? | i | i
Cc1ccc(OP(=O)(Nc2cccc(C)c2)Oc2ccc(C)cc2)cc1 | 104.4% | ? | 27.1% | i | i
COc1ccc(CCNC(=O)N2c3ccccc3Sc3ccccc32)cc1 | 24.3% | nt | 16.4µM* | ? | ?
Cc1cc(C(=O)OCC(=O)Nc2ccc(F)cc2)c(C)n1C1CC1 | -0.3% | ? | 2.3% | i | 23.1µM*
CC=CC(C)=CC(C)C(=O)CC(O)CC1CC(=O)NC(=O)C1 (stereo not given) | nt | nt | nt | i | i
CS(=O)(=O)NCc1nnc2n1-c1ccc(Cl)cc1C(c1ccccc1)=NC2 | -3.2% | -8.5% | -4.3% | i | i
